# Results: PubChem BioAssay (NCI)
# “And” between values parts separate entries of the source, which are not always exact repeats. Equal entries are not always repeated. This is part of a sample that, as a whole, favours compounds with a hit. Of some 83,000 tested, about 20% had one in any assay.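 Step 1: grow cells in 96-well plates. Step 2: add test compound at a single concentration. Step 3: incubate 48 h. Step 4: record percent growth.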 The source made the active and inactive calls.
# System: UO-31 renal
# Test: NCI-60 one-dose screen, 48 h (100 = growth as untreated, 0 = no growth, -100 = all killed)
# Settings: 10 µM
# Experimental: Growth inhibition of the UO-31 human tumor cell line is measured as a screen for anti-cancer activity. Cells are grown in 96 well plates and exposed to the test compound for 48 hours. Compounds are tested at a single concentration, which is 10^-5 M for most compounds. The reported endpoint is percent growth (GI% or GIPRCNT), where numbers from 0 - 100% represent growth inhibition, and numbers from -100% - 0 represent cell death. For example, a value of 40 represents 60% growth inhibition. A value of 0 means no net growth occurred over the course of the experiment. A value of -40 indicates 40% of cells at the beginning of the experiment died by the end of the experiment. A value of -100 means all cells are dead at the end of the experiment.
# NCI-60 Human Tumor Cell Lines Screen was performed using the standard one-dose NCI protocol, which is described in more detail at https://dtp.cancer.gov/discovery_development/nci-60/default.htm.
# Compounds with GIPRCNT values below 10 were considered active. Activity score was based on GIPRCNT using the following formula: […]
# Score is 0 for GIPRCNT values of 100 or above, 50 for GIPRCNT values of 0, and 100 for GIPRCNT values of -100.
row,Structure (SMILES),growth
1,CC1=C2C(=C[C@@](C)(COC(=O)c3ccc(S(=O)(=O)F)cc3)[C@@H]2OC(=O)c2ccc(S(=O)(=O)F)cc2)C(=O)[C@](C)(O)C12CC2,-13.7% (active)
2,C=C1[C@@H](C)C2[C@H](Cc3ccccc3)NC(=O)[C@]23[C@H](OC(C)=O)/C=C/[C@@](C)(O)C(=O)[C@@H](C)C/C=C/[C@H]3[C@@H]1O (stereo not given in full),-14.6% (active)
3,C[C@@H]1C[C@H]2C(=O)O[C@@H](C)C(NC(=O)[C@H](Cc3cc(F)cc(F)c3)NC(=O)Nc3ccc(OS(=O)(=O)F)cc3)C(=O)N3CCC[C@H]3C(=O)N3CCO[C@H](C)[C@H]3C(=O)N[C@@H](CO)C(=O)N2C1 (stereo not given in full),88.7% (inactive)
4,COC(=O)[C@H]1[C@@H](O)[C@@]2(O)c3c(OC)cc(OC)cc3O[C@@]2(c2ccc(OC)cc2)[C@@H]1c1ccccc1,-20.5% (active)
5,CC(C)=CCc1c2c(c(O)c3c1O[C@]14C(=C[C@@H]5C[C@H]1C(C)(C)O[C@@]4(C/C=C(/C)C(=O)O)C5=O)C3=O)C=CC(C)(C)O2,-76% (active)
6,C/C=C/CC(C)C(O)[C@H](NC(=O)[C@@H]1CCCN1C(=O)C(C)(C)NC(=O)CCCCCCC)C(=O)N[C@@](C)(CC)C(=O)N[C@@H](CCC(N)=O)C(=O)N[C@H](CCC(N)=O)C(=O)NC(C)(C)C(=O)NC(C)(C)C(=O)N[C@@H](CCC(N)=O)C(=O)N[C@H](CC(C)C)C(=O)N[C@H](CO)CC(C)C (stereo not given in full),96.7% (inactive) and 16.1% (inactive)
7,O=C(CCCc1ccc(N(CCCl)CCCl)cc1)OCc1ccccc1,83.6% (inactive)
8,CC1=C(CCC=NNC(N)=O)C2=C(C)C3(CC3)[C@@](C)(O)C(=O)C2=C1,-29.1% (active)
9,COc1cc2c(O[C@@H]3OC[C@H](OC(C)=O)[C@H](OC(C)=O)[C@H]3O)c3c(c(-c4ccc5c(c4)OCO5)c2cc1OC)C(=O)OC3,50% (inactive)
10,N#Cc1c(-n2c(Br)c(Br)c3cc(Br)ccc32)[nH]c2c(Br)cc(Br)cc12,1.66% (active)
11,CC1=C(CN(O)C(N)=O)C2=C(C)C3(CC3)[C@@](C)(O)C(=O)C2=C1,-31.8% (active)
12,COc1cc(C)c(-c2ccc(OC)c(=O)cc2C)c(OC)c1OC,47.5% (inactive) and 88.6% (inactive)
13,CN1C(=O)[C@]23SSC1(C)C(=O)N2[C@H]1Nc2ccccc2C1([C@@]12c4ccccc4N[C@@H]1N1C(=O)C4(C)SS[C@]1(C(=O)N4C)[C@H]2O)[C@@H]3O (stereo not given in full),-100% (active)
14,CC(=O)O[C@@H]1[C@@H]2O[C@H]2[C@@](C)(O)C(=O)[C@@H](C)C/C=C/[C@H]2[C@@H]3O[C@]3(C)[C@@H](C)C3[C@H](Cc4ccccc4)NC(=O)[C@@]312 (stereo not given in full),24.8% (inactive)
15,CC1=C[C@H]2O[C@@H]3C[C@H]4OC(=O)/C=C\C=C\[C@H]([C@@H](C)O)OCC/C(C)=C/C(=O)OC[C@@]2(CC1)[C@]4(C)[C@]31CO1,-29.4% (active)
16,C/C=C/CC(C)C(O)[C@H](NC(=O)[C@@H]1CCCN1C(=O)C(C)(C)NC(=O)CCCCCCCCC)C(=O)NC(C)(C)C(=O)N[C@@H](CCC(N)=O)C(=O)N[C@H](CCC(N)=O)C(=O)NC(C)(C)C(=O)NC(C)(C)C(=O)N[C@@H](CCC(N)=O)C(=O)N[C@H](CC(C)C)C(=O)N[C@H](CO)CC(C)C (stereo not given in full),39.7% (inactive) and -38.5% (active)
17,COc1cc(OC)c(S(=O)(=O)N(CCCl)CCCl)cc1C(=O)/C=C/c1ccc(Cl)cc1,66.9% (inactive)
18,CC(C)(O)/C=C/C(=O)[C@](C)(O)[C@H]1[C@H](O)C[C@@]2(C)[C@H]3CC=C4[C@@H](C[C@H](O)C(=O)C4(C)C)[C@]3(C)C(=O)C[C@]12C,-52.7% (active)
19,COc1cccc2c1cc([N+](=O)[O-])c1c(C(=O)O)cc3c(c12)OCO3,85.1% (inactive)
20,N#Cc1nc(-c2ccccc2)oc1N1CCC(S(=O)(=O)F)CC1,86.7% (inactive)

row,Structure (SMILES),growth
1,CCC(C)[C@H]1C(=O)O[C@H](C(C)C)C(=O)N(C)[C@@H](C(C)C)C(=O)O[C@H](C(C)C)C(=O)N(C)[C@@H](C(C)C)C(=O)O[C@H](C(C)C)C(=O)N1C (stereo not given in full),-10.8% (active)
2,C[C@@H]1CCC/C=C/[C@H]2C[C@@H](O)C[C@@H]2[C@@H](O)/C=C/C(=O)O1,6.57% (active)
3,C/C=C/CC(C)C(O)[C@H](NC(=O)[C@@H]1CCCN1C(=O)C(C)(C)NC(=O)CCCCCCCCC)C(=O)N[C@@](C)(CC)C(=O)N[C@@H](CCC(N)=O)C(=O)N[C@H](CCC(N)=O)C(=O)NC(C)(C)C(=O)NC(C)(C)C(=O)N[C@@H](CCC(N)=O)C(=O)N[C@H](CC(C)C)C(=O)N[C@H](CO)CC(C)C (stereo not given in full),39.1% (inactive) and 62.6% (inactive)
4,CCCCCCCCCC(=O)N[C@@](C)(CC)C(=O)N1CCC[C@H]1C(=O)N[C@@H](CC(C)C)C(=O)N[C@@](C)(CC)C(=O)N[C@@H](CCC(N)=O)C(=O)N[C@H](CCC(N)=O)C(=O)NC(C)(C)C(=O)NC(C)(C)C(=O)N[C@@H](CCC(N)=O)C(=O)N[C@H](CC(C)C)C(=O)N[C@H](CO)CC(C)C,-96.4% (active) and -89.3% (active)
5,COc1cc2c(cc1OC)[C@@H]1N(CC2)C(=O)c2ccccc2[C@@]1(C)C(=O)O,97.3% (inactive)
6,CN(CCF)/N=N/c1nc[nH]c1C(N)=O,21.1% (inactive)
7,CC1=C2C(=C[C@@](C)(COC(=O)c3ccc(S(=O)(=O)F)cc3)[C@@H]2O)C(=O)[C@](C)(O)C12CC2,-21.4% (active)
8,CC1=C2C(=C[C@@](C)(C=O)[C@@H]2O)C(=O)[C@](C)(O)C12CC2,-13.3% (active)
9,COC1[C@@H]2C[C@H]3C(C)(C)O[C@@](C/C=C(/C)C(=O)O)(C2=O)[C@]32Oc3c(CC=C(C)C)c4c(c(O)c3C(=O)[C@H]12)C=CC(C)(C)O4 (stereo not given in full),-69.6% (active)
10,CC1=C(CN(O)C(N)=O)C2=C(C)C3(CC3)[C@](C)(O)C(=O)C2=C1,-20.3% (active)
11,CC1=C[C@H]2O[C@@H]3C[C@H]4OC(=O)/C=C\C=C\[C@H]([C@@H](C)O)OCC[C@@H](C)[C@H](O)C(=O)OC[C@@]2(CC1)[C@]4(C)[C@]31CO1,-33.6% (active)
12,COc1cc2c(O[C@@H]3OC[C@H](O)[C@H](O)[C@H]3O)c3c(c(-c4ccc5c(c4)OCO5)c2cc1OC)C(=O)OC3,82.2% (inactive)
13,Cc1ccc(CNc2nc3ccc(OC/C(=C/F)CN)cc3o2)cn1,58.4% (inactive)
14,NC1CCc2cc(O)c(O)cc2C1 (stereo not given),85.1% (inactive)
15,CC1=C2C(=O)[C@](C)(CO)C=C2C(=O)[C@](C)(O)C12CC2,-20.7% (active)
16,CC(=O)O[C@@H]1C[C@H]2O[C@@H]3C=C(C)CC[C@]3(C)[C@]1(C)[C@]21CO1,53.3% (inactive)
17,CC1=C[C@H]2O[C@@H]3C[C@@H](O)[C@](C)([C@@]2(C)CC1)[C@@]31CO1,16.7% (inactive)
18,C/C=C/CC(C)C(O)[C@H](NC(=O)[C@@H]1CCCN1C(=O)C(C)(C)NC(=O)CCCCCCCCC)C(=O)N[C@@](C)(CC)C(=O)N[C@@H](CCC(N)=O)C(=O)N[C@H](CCC(N)=O)C(=O)NC(C)(C)C(=O)N[C@@](C)(CC)C(=O)N[C@@H](CCC(N)=O)C(=O)N[C@H](CC(C)C)C(=O)N[C@H](CO)CC(C)C (stereo not given in full),85.2% (inactive) and -84.9% (active)
19,CC1=C2C(=C[C@@](C)(COS(C)(=O)=O)[C@@H]2O)C(=O)[C@](C)(O)C12CC2,-8.95% (active)
20,C/C=C\C(=O)O[C@@H]1CC2O[C@@H]3C=C(C)C(=O)C[C@]3(C)[C@]1(C)[C@]21CO1,-12.4% (active)
